From PubChem BioAssay (NCI)
About 79,000 compounds went through this panel and 15% of them were active in at least one assay; those are over-represented in the sample as a whole. Cut-off read from the data, not from the text of the source: active = growth inhibition above about 70%; inactive = the rest.

Columns and labels:
[1] = NCI Yeast Anticancer Drug Screen. Data for the rad50 strain (AID 155);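 note: 0% = growth of vehicle-only cultures of the same strain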; conditions: S. cerevisiae rad50 strain growth inhibition; at 50.0 µM; hits give high values
In short: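 A DNA repair-deficient yeast mutant serves as the test organism; compound-induced growth inhibition is calculated against vehicle-treated cells.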

[2] = NCI Yeast Anticancer Drug Screen. Data for the mec2-1 strain (AID 157); conditions: S. cerevisiae mec2-1 strain, at 50.0 µM, hits give high values
In short: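 Compounds were applied to mec2-1 yeast cells. Their growth was then compared with that of vehicle-treated cultures to give growth inhibition.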

[3] = NCI Yeast Anticancer Drug Screen. Data for the sgs1 mgt1 strain (AID 161);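 note: 0% = growth of cultures given vehicle only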; conditions: S. cerevisiae sgs1 mgt1 strain, at 50.0 µM, hits give high values
In short: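 Compounds are added to genetically altered yeast, and growth is compared with cultures given vehicle alone to give percent inhibition.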

[4] = NCI Yeast Anticancer Drug Screen. Data for the cln2 rad14 strain (AID 165);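 note: 0% = growth equal to vehicle treated cultures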; conditions: S. cerevisiae cln2 rad14 strain, at 50.0 µM, hits give high values
In short: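 Strain: cln2 rad14 yeast, altered in cell cycle control and DNA damage repair. Read-out: growth inhibition vs vehicle.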

[5] = NCI Yeast Anticancer Drug Screen. Data for the bub3 strain (AID 167); conditions: S. cerevisiae bub3 mutant strain, at 50.0 µM, hits give high values
In short: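 Inhibition values come from growth of compound-treated mutant yeast normalised to vehicle-treated controls.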

[6] = NCI Yeast Anticancer Drug Screen. Data for the mlh1 rad18 strain (AID 175); conditions: S. cerevisiae mlh1 rad18 strain growth inhibition; at 50.0 µM; hits give high values
In short: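 A repair-deficient yeast strain is exposed to test compound, and growth is scored relative to vehicle-treated controls.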

Measured: growth inhibition

Cc1cc(C)c(C(=O)CSC(=N)N)c(C)c1
inactive: [1] -4.45% | [2] 11.3% | [3] 7.5% | [4] -6.6% | [5] 9.55% | [6] 2.4%

CC(C)(C(=Nc1ccc([N+](=O)[O-])cc1)N1CCOCC1)c1ccccc1
inactive: [1] 9% | [2] 6.7% | [3] 5.05% | [4] 34.6% | [5] 32.1% | [6] 22.6%

C/C(CC(=O)NCCc1ccccc1)=N\NS(=O)(=O)c1ccc(C)cc1
inactive: [1] 37.1% | [2] -6.6% | [3] 10.2% | [4] 28.3% | [5] -4.2% | [6] 8%

CC(Oc1ccc2ccccc2c1I)C(=O)O (stereo not given)
inactive: [1] 27.9% | [2] 12.8% | [3] 37.8% | [4] 18.6% | [5] 57.4% | [6] 36.8%

Cc1ccc(S(=O)(=O)N/N=C/c2oc(-c3ccccc3Cl)c(-c3ccccc3Cl)c2[N+](=O)[O-])cc1
inactive: [1] 54.2% | [2] 45.3% | [3] 58.5% | [4] 38.4% | [5] 41.5% | [6] 48.1%

CCOC(=O)C(F)(F)C(F)(F)C(F)(F)F
inactive: [1] 5.45% | [2] -16.4% | [3] 9.1% | [4] 10.9% | [5] -5.55% | [6] 11.8%

COc1c(C)c(C)c(OC)c(CC(=O)O)c1C
inactive: [1] -3.05% | [2] -0.6% | [3] -3.7% | [4] -34.9% | [5] -17.7% | [6] 4.9%

COc1ccc(OC)c(C(=O)c2cccc(C(=O)c3cc(OC)ccc3OC)n2)c1
inactive: [1] 20.9% | [2] 6.25% | [3] 42.5% | [4] -21.8% | [5] -30.4% | [6] 20.6%

O=C(O)C1C=CCC2C(O)C=CC(=O)C12 (stereo not given)
inactive: [1] -5.95% | [2] -31.2% | [3] -1.05% | [4] -2.4% | [5] -11% | [6] -5.9%

COc1cc2c(c3c1c(=O)c1ccccc1n3C)C=CC(C)(C)O2
inactive: [1] 10.9% | [2] -13.9% | [3] 22.7% | [4] 11.2% | [5] 4.75% | [6] 9.9%

COC1OC2COC(c3ccccc3)OC2C(NC(C)=O)C1OC(C)=O (stereo not given)
inactive: [1] 4.6% | [2] 17.7% | [3] 8.9% | [4] 9.9% | [5] -12.5% | [6] -13.1%

OCCN(CCO)c1ncnc2c1ncn2-c1ccc(CCCl)cc1
inactive: [1] 5.3% | [2] -3.1% | [3] -2.85% | [4] 6.05% | [5] 19% | [6] 0.1%

Clc1cccc(-c2sc(-c3cccs3)cc2Cc2cccs2)c1
inactive: [1] -42.8% | [2] -39.8% | [3] -29.4% | [4] 2.2% | [5] -9.2% | [6] -14.5%

CC(C)(c1ccc(C(=O)O)cc1)c1ccc(C(=O)O)cc1
inactive: [1] -1.65% | [2] 5.05% | [3] -1.1% | [4] -5.7% | [5] -14.5% | [6] -9.15%

Cc1cc(Cl)cc(CN(Cc2ccccc2)Cc2cc(Cl)cc(C)c2O)c1O
inactive: [1] 1.3% | [2] -3.55% | [3] 18.2% | [4] 25.7% | [5] 2% | [6] -6.8%

O=C(CCN1CCC2CCC(C2)C1)c1ccc(Cl)cc1 (stereo not given)
inactive: [1] 17.3% | [2] 3.35% | [3] 46.5% | [4] -4% | [5] 21.3% | [6] -7.3%

CC(=O)O/C(=C\C(=O)[C@H]1CC[C@H]2[C@@H]3CC[C@@H]4C[C@H](OC(C)=O)CC[C@]4(C)[C@H]3C(=O)C[C@]12C)C(F)(F)F
inactive: [1] -16.1% | [2] 23.6% | [3] 5.25% | [4] 18.8% | [5] 8.85% | [6] -13.6%

CC(NCCOc1ccccc1)c1ccccc1 (stereo not given)
inactive: [1] 9.1% | [2] 33.4% | [3] 3.2% | [4] 10.7% | [5] -0.75% | [6] 9.25%

C(=C\c1cccs1)/c1csnn1
inactive: [1] 0.7% | [2] 15.7% | [3] 3.45% | [4] 12.8% | [5] -1.75% | [6] -7.55%

O=C(O)C1C2C3CCC(C3)C12 (stereo not given)
inactive: [1] 2.7% | [2] 16.4% | [3] 8.2% | [4] 34.6% | [5] -4.9% | [6] 1.95%

CCc1ccc(C(=O)CN2CCCc3ccccc32)cc1
inactive: [1] -13.4% | [2] 0.7% | [3] -6.55% | [4] -17.2% | [5] 1.95% | [6] -13.8%

CC(C)C1CSC2N1C(=O)C2(OCc1ccccc1)C1CC1 (stereo not given)
inactive: [1] 3.3% | [2] -22.4% | [3] -3.2% | [4] -16.2% | [5] -20.1% | [6] 9.1%

COc1ccc(OC)c(NC(=O)CCCC(=O)C(C#N)c2c(Cl)cccc2Cl)c1 (stereo not given)
inactive: [1] 8.6% | [2] 5.5% | [3] -5.7% | [4] -8.05% | [5] 9.2% | [6] -3.5%

O=C(c1cccc([N+](=O)[O-])c1)c1cccs1
inactive: [1] 6.6% | [2] -7.2% | [3] -9.05% | [4] 4.3% | [5] -5.2% | [6] -4.05%

Brc1ccccc1-c1nnc(-c2cccc3ccccc23)o1
inactive: [1] -20.9% | [2] -59.9% | [3] -15.3% | [4] -10.8% | [5] -26.6% | [6] -23.2%

COc1ccc(C(O)(c2ccccc2)c2nccc3ccccc23)cc1 (stereo not given)
inactive: [1] 6.6% | [2] 3.75% | [3] 30.4% | [4] 1.45% | [5] 10.3% | [6] -9.4%

CC(=O)N(Cl)c1ccc(N=Nc2ccccc2)cc1F
inactive: [1] 24.5% | [2] 15.1% | [3] 32.5% | [4] -9.7% | [5] -7.7% | [6] 6.8%

CCCCCCCOc1ccc(/C=C\c2cc[n+](CCCCCCCC[n+]3ccc(/C=C\c4ccc(OCCCCCCC)cc4)cc3)cc2)cc1
inactive: [1] -22.4% | [2] -7.95% | [3] -14.2% | [4] 22.7% | [5] 8.1% | [6] 10.2%

C/[N+]([O-])=N/COC1OC(COC2OCC(O)C(O)C2O)C(O)C(O)C1O (stereo not given)
inactive: [1] 7.5% | [2] -0.4% | [3] 25.6% | [4] 13.8% | [5] 8.85% | [6] 3.7%

Cc1[nH]nc(N)c1C(N)=O
inactive: [1] 5.2% | [2] 2.5% | [3] 26.6% | [4] 1.2% | [5] 0.85% | [6] 5.85%

Cc1ccc(NC(=O)/C(CC(=O)c2sc(Nc3ccccc3Cl)nc2C)=N\Nc2ccc([N+](=O)[O-])cc2[N+](=O)[O-])c(C)c1
inactive: [1] -1% | [2] 17.1% | [3] 4.25% | [4] -12.1% | [5] 4.55% | [6] -4.25%

CCC(C)(O)C#CC(C)(O)CC (stereo not given)
inactive: [1] -0.1% | [2] -0.95% | [3] 11.8% | [4] -63% | [5] 9.8% | [6] -40.8%

CN(C)CCC(=O)c1ccc(C(=O)CCN(C)C)cc1
inactive: [1] -0.4% | [2] 25.6% | [3] -17.1% | [4] -14.8% | [5] -16.2% | [6] -21.2%

O=C(OCC(OC(=O)c1ccccc1)C(OC(=O)c1ccccc1)C(O)C(O)CO)c1ccccc1 (stereo not given) (tested in a mixture with another compound)
inactive: [1] -6.8% | [2] -4.1% | [3] 9.55% | [4] -17.9% | [5] -12.2% | [6] 28.6%

COc1ccc2nc3ccccc3c(NCCCN(C)C)c2c1
inactive: [1] 33.7% | [2] 41.1% | [3] 36.5% | [4] 60.1% | [5] 6.65% | [6] 12.3%

CNC(=O)OCc1c(COC(=O)NC)c(-c2ccc(S(=O)(=O)c3ccccc3)cc2)n(C)c1C
inactive: [1] -5.85% | [2] -3.85% | [3] -1.95% | [4] -2.7% | [5] -16.4% | [6] -42.6%

NCC(=O)c1c[nH]c(=O)[nH]c1=O
inactive: [1] -8.85% | [2] -5.05% | [3] -12.2% | [4] -42.5% | [5] -10.3% | [6] 4.4%

CC(=O)CC(=O)Nc1ccc(C(=O)O)c(O)c1
inactive: [1] -14.2% | [2] -18.9% | [3] 8.4% | [4] -1.45% | [5] 32.1% | [6] -1%

CCOc1ccccc1NC(C)=O
inactive: [1] -6.5% | [2] 6.1% | [3] 2.2% | [4] -13.4% | [5] -14.6% | [6] -0.75%

O=C(O)C(Cc1ccccc1)c1ccccc1 (stereo not given)
inactive: [1] -39.4% | [2] -12.4% | [3] -11.8% | [4] -21.4% | [5] 9.4% | [6] 2.85%
